Source: PubChem BioAssay (several laboratories)
HSP90 refold inh = HSP90 refolding inhibition in rabbit reticulocyte lysate; luciferase refolding luminescence, 3 h; inhibition, % at 5.6 µM; actives 0.91% (n = 290,000); AID 1789;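 active = inhibition above the screen-wide mean plus 3 SD, computed separately per campaign, cut at about 16% in these data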;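 also: inhibitors lower the luminescence because luciferase stays unfolded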
SENP7 inh = blocks the human protease SENP7 | Q9BQF6 | recombinant SENP7, Z-RLRGG-aminoluciferin luminescence, 40 min | inhibition, % at 5 µM | actives 1.5% (n = 330,000);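 active = inhibition above about 50% at the single test dose, limit read from the data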
Target sequence (Q9BQF6 706-1050 limits assumed): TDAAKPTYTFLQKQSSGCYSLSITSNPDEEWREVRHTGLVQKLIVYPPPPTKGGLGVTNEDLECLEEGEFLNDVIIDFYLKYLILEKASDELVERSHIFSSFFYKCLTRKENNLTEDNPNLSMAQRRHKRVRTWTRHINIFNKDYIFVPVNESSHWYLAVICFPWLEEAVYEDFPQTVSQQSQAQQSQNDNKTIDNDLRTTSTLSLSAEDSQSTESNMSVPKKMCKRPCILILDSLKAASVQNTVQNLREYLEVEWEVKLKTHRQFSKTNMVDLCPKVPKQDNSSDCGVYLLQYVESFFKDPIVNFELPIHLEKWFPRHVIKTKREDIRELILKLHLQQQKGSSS
SENP6 inh = inhibitors of human SENP6 protease; Q9GZR1; Recombinant SENP6 catalytic domain, aminoluciferin luminescence; inhibition, % at 10 µM; actives 1.8% (n = 330,000); AID 2599;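 active = inhibition above about 50% at the single tested dose, limit read from the data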
SENP8 block-1 = SENP8 (human) protease inhibition; inhibition, % at 20 µM; recombinant SENP8, Nedd8 substrate fluorescence; Q96LD8; actives 0.64% (n = 360,000); AID 602440; in the data active = inhibition mostly above about 40%, no sharp cut-off; inactive = mostly below about 27%
Target sequence (Q96LD8 whole entry, looked up): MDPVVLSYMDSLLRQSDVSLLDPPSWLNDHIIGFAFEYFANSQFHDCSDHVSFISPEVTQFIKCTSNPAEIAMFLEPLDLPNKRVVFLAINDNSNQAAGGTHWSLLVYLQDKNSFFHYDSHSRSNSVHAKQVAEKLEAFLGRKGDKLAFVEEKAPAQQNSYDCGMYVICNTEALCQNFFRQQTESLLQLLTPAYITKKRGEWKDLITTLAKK
SENP8 block-2 = SENP8 protease inhibition; purified SENP8, Z-RLRGG-aminoluciferin cleavage, luminescence; AID 2540; actives 1.2% (n = 330,000); inhibition, % at 10 µM; Q96LD8; in the data active = inhibition above about 50%
HSP90 inh confirm = HSP90 inhibition, confirmation assay | shares compounds with HSP90 refold inh | rabbit reticulocyte lysate, luciferase refolding luminescence, 3 h | inhibition, % at 5.9 µM | actives 64% (n = 2,300); in the data active = inhibition above about 18%
luciferase ctr = counter-screen for HSP90 inhibitors: inhibitors of firefly luciferase. actives 48% (n = 2,300). AID 1847. purified native firefly luciferase, luminescence. inhibition, % at 5.9 µM. shares compounds with HSP90 refold inh;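 active = inhibition above the mean inhibition of all tested sample wells plus 3 SD, cut at about 10% in these data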
Numbers stand for hits; i = inactive; nt = not tested or not shown. Most compounds without a hit are left out; they make up all but 2.8% or so of the library.

SMILES	HSP90 refold inh	SENP7 inh	SENP6 inh	SENP8 block-1	SENP8 block-2	HSP90 inh confirm	luciferase ctr
Nc1ccc(-c2cnc(-c3ccc(N)cc3)nc2)cc1	21	i	i	i	i	26	19
CCOc1ccc(N/C=C/C(=O)c2ccc3ccccc3c2)c([N+](=O)[O-])c1	i	i	i	i	i	nt	nt
C/C(=N\NS(=O)(=O)c1ccc(C)c([N+](=O)[O-])c1)c1cccs1	i	i	i	i	i	nt	nt
CCOc1ccc2oc(C(=O)NCC3CCCO3)c(C)c2c1 (stereo unspecified)	i	i	i	i	i	nt	nt
COc1ccc(/C=N/Nc2nnc(Cc3ccccc3)c(=O)[nH]2)cc1OC	i	i	i	i	i	nt	nt
Cc1csc(NC(=O)c2ccco2)n1	i	i	i	i	i	nt	nt
Cc1nn(-c2ccccc2)c2sc(-c3n[nH]c(=S)o3)cc12	18.6	i	i	i	i	i	i
CN(C)c1ccc(-c2nc3ccccn3c2/N=C/c2ccc(Br)cc2)cc1	17.6	i	i	i	i	35.1	19.3
CN(C)S(=O)(=O)N(CC(=O)Nc1ccc(F)c(F)c1)c1ccccc1	i	i	i	i	i	nt	nt
O=[N+]([O-])c1cc2oc3c(c2c(C=NCc2ccncc2)c1O)CCCC3	i	nt	nt	i	nt	nt	nt
O=C(NCc1ccco1)C1CCCN(S(=O)(=O)Cc2ccccc2)C1 (stereo unspecified)	49.1	i	i	i	i	i	i
Cc1ccc(C(=O)OCC(=O)Nc2ccccc2)cc1NC(=O)c1ccco1	i	i	i	i	i	nt	nt
O=C(c1cc2ccccc2cc1O)N1CCN(c2ccccn2)CC1	i	i	i	i	i	nt	nt
CC(C)c1ccc(C(=O)NC2=NCCS2)cc1	17.6	i	i	i	i	42.3	38.1
CC1Cc2cc(/C(O)=C3/C(=O)C(=O)N(CCCn4ccnc4)C3c3ccncc3)ccc2O1 (stereo unspecified)	i	i	i	i	i	nt	nt
CCOc1ccc(OCc2ccc(C(=O)N3CCc4ccccc4C3)o2)cc1	24	i	i	i	i	33	i
N#CCn1c(CN2CCCC2)nc2ccccc2c1=O	i	i	i	i	i	nt	nt
Cc1nc(NC(=O)/C=C/c2ccccc2)sc1C(=O)Nc1ccccc1Cl	27.1	i	i	i	i	54.3	i
C[n+]1cccc(C2C(C#N)=C(N)Oc3c2ccc2ccccc32)c1 (stereo unspecified)	17.8	i	i	i	i	i	i
O=C(O)c1cc(N/N=C/c2ccc3c(c2)OCCO3)ccc1Cl	39	nt	nt	i	nt	87	82
O=C(O)C1C2C=CC(C2)C1C(=O)Nc1cccc(C(=O)N2CCCCC2)c1 (stereo unspecified)	29.6	i	i	i	i	i	i
O=C(O)C1CCCCC1C(=O)Nc1ccc2c(c1)OCCO2 (stereo unspecified)	29	i	i	i	i	i	i
C/C(=N\Nc1ccc(Cl)c(C(=O)O)c1)c1ccccn1	39.6	i	i	i	i	i	i
C=CCn1c(C)cc(C(=O)COc2ncnc3sccc23)c1C	18	i	i	i	i	45	33
O=C(NC(NC1CCS(=O)(=O)C1)C(=O)c1cccs1)c1ccccc1 (stereo unspecified)	i	i	i	nt	i	nt	nt
SMILES	HSP90 refold inh	SENP7 inh	SENP6 inh	SENP8 block-1	SENP8 block-2	HSP90 inh confirm	luciferase ctr
CCc1ccc(Nc2n[n+](-c3ccccc3)c(-c3ccc(N(CC)CC)cc3)s2)cc1	20	i	i	i	i	46	i
Cc1nccc(-c2cccc(NC(=O)Nc3ccc(Cl)cc3)c2)n1	i	i	i	i	i	nt	nt
CS(=O)(=O)N(CC(=O)N1CCCC1)c1cccc(C(F)(F)F)c1	nt	nt	nt	i	nt	nt	nt
CC1(C)CC(NC(=O)COc2ccccc2Cl)CC(C)(C)N1	33	i	i	i	i	37	45
C=C(Cl)COc1ccc2c(CCC)cc(=O)oc2c1	i	i	i	i	i	nt	nt
C/C(N)=C(/C#N)C(=O)CSc1nc2scc(-c3ccccc3)c2c(=O)n1C	i	i	i	i	i	nt	nt
Cc1c(NC(=O)c2ccc(-c3ccccc3)cc2)cccc1C(=O)O	75	96	99	i	93	81	63
Cc1nc(C)n(CCNC(=O)c2ccco2)n1	35.5	i	i	i	i	i	i
O=C(NC1CCCCC1)c1noc2c1CCCCC2	19.1	i	i	i	i	31.1	14.1
CCCCS/C(N)=N/N=C/c1cc(C)ccc1O	i	i	i	i	i	nt	nt
COc1ccc(C(=O)O)cc1S(=O)(=O)N1CCN(c2ccccn2)CC1	17.3	i	i	i	i	i	i
CCOc1ccc(OCc2ccc(C(=O)N3CCCCC3)o2)cc1	23	i	i	i	i	i	i
COc1ccc(Cl)cc1C(=O)NNC(=O)c1cccc([N+](=O)[O-])c1	i	i	i	i	i	nt	nt
CC1Cc2cc(/C(O)=C3/C(=O)C(=O)N(CCCn4ccnc4)C3c3ccco3)ccc2O1 (stereo unspecified)	42	i	i	i	i	40	39
COc1ccc(C(=O)NC2CCN(C(=S)Nc3cccc(C)c3)CC2)cc1	21	i	i	i	i	i	i
Cc1cc(C)cc(Nc2ncc3c(n2)CCCC3=O)c1	17	i	i	i	i	43	23
O=C(O)c1ccc(-c2nnc(-c3ccc([N+](=O)[O-])cc3)o2)cc1	i	i	i	i	i	nt	nt
CC(C)C(NS(=O)(=O)c1ccccc1)C(=O)OCc1cc([N+](=O)[O-])cc2c1OCOC2 (stereo unspecified)	i	nt	nt	i	nt	nt	nt
O=C(NCc1ccc(Cl)cc1)C(=O)c1cn(CC(=O)N2CCOCC2)c2ccccc12	i	i	i	i	i	nt	nt
CCCc1cc(=O)oc2cc(OCc3ccc(C(=O)O)cc3)ccc12	22.1	i	i	i	i	i	i
O=c1nc(N/N=C/c2c[nH]c3ccccc23)cn[nH]1	27.3	i	i	i	i	30.4	14.0
C[C@@H]1C=C(C(=O)N2CCN(Cc3ccc4c(c3)OCO4)CC2)O[C@H](OCCCCO)C1	i	i	i	i	i	nt	nt
CN1CCN(C(=O)CSc2nc(-c3cccs3)cc(-c3cccs3)c2C#N)CC1	i	nt	nt	i	nt	nt	nt
O=C(C1CCCN(S(=O)(=O)Cc2ccccc2)C1)N1CCCCC1 (stereo unspecified)	25.4	i	i	i	i	i	i
O=C(O)c1cc(N/N=C/c2cccs2)ccc1Cl	24	i	i	nt	i	67	21
COC(=O)c1ccc(N=Nc2c(C)[nH]n(-c3ccccc3)c2=O)cc1	25.9	i	i	i	i	30.1	i
Nc1ccc(/C=C/C(=O)c2ccco2)cc1	i	i	i	i	i	nt	nt
COc1ccc(-c2csc(NC(=O)c3ccccc3F)n2)cc1	33.5	i	i	i	i	i	i
CC(C)(C)n1nnnc1C(c1cccs1)N1CCN(Cc2ccc3c(c2)OCO3)CC1 (stereo unspecified)	i	i	i	i	i	nt	nt
NNc1nc(-c2ccccc2Cl)nc2sc3c(c12)CCCC3	i	i	i	i	i	nt	nt
